PubChem BioAssay (NCI)
About 83,000 compounds went through this panel and 20% of them were active in at least one assay; those are over-represented in the sample as a whole.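 Activity criterion: percent growth below 10, measured after cells in 96-well plates were exposed to a single compound concentration for 48 hours.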 A number with no mark means an inactive call. Activity calls are given as the source filed them.

Tests used:
Assay in all cases: NCI-60 one-dose screen, 48 h (100 = growth as untreated, 0 = no growth, -100 = all killed)
Conditions in all cases: 10 µM unless noted
[1] = system: DU-145 prostate
[2] = system: K-562 leukemia
[3] = system: MALME-3M melanoma
[4] = system: MDA-MB-231 breast
[5] = system: RXF 393 renal
[6] = system: SF-268 CNS
[7] = system: SF-295 CNS
[8] = system: SF-539 CNS
[9] = system: UACC-257 melanoma
[10] = system: M14 melanoma
[11] = system: HCT-15 colon
[12] = system: HT29 colon
[13] = system: SNB-75 CNS
[14] = system: SNB-19 CNS
[15] = system: U251 CNS
[16] = system: PC-3 prostate
[17] = system: UACC-62 melanoma
[18] = system: LOX IMVI melanoma
[19] = system: SK-MEL-28 melanoma
[20] = system: SK-MEL-5 melanoma

Row | SMILES | growth [1] [%] | growth [2] | growth [3] | growth [4] | growth [5] | growth [6] [%] | growth [7] | growth [8] | growth [9] | growth [10] | growth [11] | growth [12] | growth [13] [%] | growth [14] [%] | growth [15] | growth [16] [%] | growth [17] | growth [18] | growth [19] | growth [20] [%]
1 | O=C1Nc2ccccc2/C1=C/c1cccn1CCCCCCn1c2ccccc2c(=O)c2ccccc21 | 94 | 66.6% | 90.7% | 75.4% | 99.2% | 87 | 97.2% | 100% | 110% | 78.2% | 23% | 92.9% | 92.3 | 97.1 | 92.4% | 40.1 | 50.3% | 91.2% | 111% | –
2 | COc1cc(C2CC(c3cccc(Nc4ccncc4)c3)=Nc3c(N)ncnc3N2)cc(OC)c1OC (configuration not stated) | 88.3 | 29.3% | 83.7% | 91% | 94.2% | 79 | 95.5% | 94.8% | 88.2% | 90.7% | 88.3% | 98.1% | 83.8 | 93.8 | 77.7% | 93.8 | 87.3% | 91.3% | 102% | –
3 | COc1ccc(N/N=C/c2ccc3c(c2)Sc2ccccc2N3C)cc1 | 58.7 | 4.21% (active) | 107% | 84.2% | 105% | 53.7 | 6.85% (active) | 57.1% | 96.1% | 40.9% | 84.5% | 98.6% | 73.5 | 81.1 | 63.9% | 44.4 | 10.8% | 28.1% | 100% | –
4 | CC(C)(C)CC(C)(C)Nc1c(-c2c(O)c3ccccc3oc2=O)nc2sccn12 | 113 | 101% | 94% | 93% | 103% | 105 | 98.8% | 101% | 81.4% | 97.2% | 100% | 97% | 108 | 97 | 97.7% | 92.6 | 90.7% | 99.7% | 102% | –
5 | CC(C)=CC(=O)C1C(=O)c2ccccc2C1=O | 104 | 74.5% | 83.6% | 107% | 104% | 101 | 98.3% | 104% | 107% | 94% | 95% | 111% | 90 | 94.7 | 95.1% | 100 | 94.3% | 96.8% | 108% | –
6 | COc1ccc(CNc2c3ccccc3nc3ccccc23)cc1OC | 24.7 | 8.81% (active) | 7.92% (active) | 19.4% | 3.58% (active) | 39.6 | 18.1% | 15.4% | 22.1% | 17.7% | 10.3% | 4.44% (active) | 24.8 | 21.8 | 23.2% | 22 | 26.8% | – | 35.2% | 17.5
7 | CCN1CCN(CCOc2ccc(CNc3ccc4nc(CCC5CCCCC5)[nH]c4c3)cc2)CC1 | 50.3 | 6.76% (active) | -88.2% (active) | -31.4% (active) | 28.2% | 54.4 | 48% | -87.1% (active) | -69.4% (active) | -76.5% (active) | -17.7% (active) | 8.35% (active) | 79.8 | 39.3 | -19.7% (active) | 42 | -16.4% (active) | -78.6% (active) | -88% (active) | –
8 | O=C(NCCN1CCOCC1)c1cncnc1Nc1ccc2c(ccn2Cc2ccccn2)c1 | 110 | 116% | 102% | 106% | 134% | 97.3 | 102% | 100% | 102% | 108% | 105% | 102% | 82.4 | 95.5 | 99.7% | 101 | 94.6% | 101% | 108% | –
